# Measurements published in PubChem BioAssay (Tox21).
# Values joined by “and” are separate entries in the source; they are usually repeats but may differ in a detail not shown here. Identical values can stand only once. Inconclusive results are not listed. Entries that show only a call come without a potency. Active and inactive are the calls of the source. Calls come from the whole dose curve; as a rule, active = well fitted inhibition curve with a large enough effect in the repeat runs; inconclusive = weak or mixed curves; inactive = no such curve, though single readings can be large or run the other way.
# Target: Cytochrome P450 3A4 (Homo sapiens) (UniProt P08684)
# Experiment: Cytochrome P450 Family 3 Subfamily A Member 4 (CYP3A4) small molecule antagonists: luciferase reporter qHTS assay (AID 1671201); note: nearly all actives have a fitted effect of over 50% in size
# Conditions: P450-Glo CYP3A4 enzyme, luciferin luminescence, 1 h; series mostly up to 115 µM
# In short: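 Enzyme and proluciferin substrate are mixed with test chemicals for 10 min, then NADPH regeneration system drives turnover for 1 h at room temperature. A detection reagent halts the reaction; luminescence after 20 min gives relative activity.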
# Potency is the fitted concentration of half-maximal effect.
# Cytochrome P450 3A4 (Homo sapiens), sequence (P08684 whole entry, looked up): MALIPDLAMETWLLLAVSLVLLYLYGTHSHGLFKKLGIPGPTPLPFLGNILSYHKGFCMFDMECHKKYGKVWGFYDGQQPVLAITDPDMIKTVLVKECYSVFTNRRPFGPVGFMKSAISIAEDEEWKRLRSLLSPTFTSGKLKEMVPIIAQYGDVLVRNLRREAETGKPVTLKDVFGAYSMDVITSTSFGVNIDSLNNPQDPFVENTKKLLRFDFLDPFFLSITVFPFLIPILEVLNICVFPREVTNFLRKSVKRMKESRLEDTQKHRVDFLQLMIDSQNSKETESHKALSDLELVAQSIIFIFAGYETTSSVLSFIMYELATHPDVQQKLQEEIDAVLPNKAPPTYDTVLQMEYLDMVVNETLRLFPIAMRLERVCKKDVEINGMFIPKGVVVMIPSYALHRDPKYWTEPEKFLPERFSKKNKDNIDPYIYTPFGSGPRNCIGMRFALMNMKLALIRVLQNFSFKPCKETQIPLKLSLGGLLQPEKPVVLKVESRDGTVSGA
row,SMILES,Potency
1,CCCCCCCCCCCCOCC1CO1 (centres undefined),inactive
2,O=S(=O)(O)CCS,inactive
3,O=C(O)c1cc(-c2ccccc2)nc2ccccc12,inactive
4,OC1CCCC1,inactive
5,Cc1ccc(N)c(S(=O)(=O)O)c1,inactive
6,CCCCOCCOCCOC(=O)CCCCC(=O)OCCOCCOCCCC,20.1 µM (active) and 31.7 µM (active)
7,Cc1cc(Cc2ccc(N)c(C)c2)ccc1N,894 nM (active) and 2.52 µM (active)
8,NCCc1ccc(O)c(O)c1,inactive
9,C=C(C#N)C(=O)OCC,inactive
10,CC[Si](OC(C)=O)(OC(C)=O)OC(C)=O,3.17 µM (active) and 35.6 µM (active)
11,C=C(C)C(=O)OCCCCCCCCCCCC,inactive
12,C=C(C)C(=O)OCCC[Si](OC)(OC)OC,3.14 µM (active) and 63.3 µM (active)
13,COCC(C)O (centres undefined),inactive
14,O=C1CCCCC1,inactive
15,CCCCCCCCCCCCN,inactive
16,C[C@@H]1O[C@@H](OC[C@H]2O[C@@H](Oc3c(-c4ccc(O)c(O)c4)oc4cc(O)cc(O)c4c3=O)[C@H](O)[C@@H](O)[C@@H]2O)[C@H](O)[C@H](O)[C@H]1O,inactive
17,CC(C)Cc1ccccc1,inactive
18,O=C(c1cc(O)c(O)c(O)c1)c1ccc(O)c(O)c1O,inactive
19,C=C(C)C(=O)OCCCCCC,inactive
